In the library only some 6.3% were active in any assay of this set; here they are far more common.
Gal4-VP16 FLuc – Gal4-VP16 reporter inhibition counter-screen. Drosophila S2 Gal4-VP16 UAS-luciferase, luminescence, 20 h. Potency, µM (highest dose often 53.6 µM), without a hit: at the top dose activity, negative = inhibition, most hits filed as inhibitors. 310,000 compounds, 3.5% hits;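 also: Gal4-VP16 expression switched on by copper sulfate through the metallothionein promoter; % is scaled to controls: 0 for no effect and ±100 for the full control effect; nearly all actives have a fitted effect of over 50% in size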
ATXN viability – viability counter-screen for ATXN expression inhibitors | 400,000 compounds, 0.49% hits | Potency, µM (highest dose often 56.7 µM), most hits filed as cytotoxic | S2 cells (HEK-293 line with an ATXN2-luciferase reporter) viability, CellTiter-Fluor protease fluorescence, 24 h | AID 651635; also: nearly all actives have a fitted effect of over 40% in size
TGFb SMAD3 inh – TGF-b pathway inhibition; AID 588855; Potency, µM (highest dose often 46.1 µM), for inactives: at the highest dose activity, negative = inhibition, actives largely listed as inhibitors; HepG2 CAGA-GFP TGF-b/SMAD3 reporter, GFP fluorescence, 18 h; TGF-beta stimulated, 500 pg/mL final; 410,000 compounds, 1.2% hits; also: % is scaled to controls: 0 for no effect and ±100 for the full control effect; nearly all actives have a fitted effect of over 65% in size
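Per well, imaged GFP fluorescence of HEPG2 CAGA-GFP cells gives the signal; cells get compound, then TGF-beta (500 pg/mL final), 18 h at 37 degrees C; %Activity versus -TGF-beta and +DMSO controls.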
ATXN2 expr inh – inhibitors of ATXN2 expression; 360,000 compounds, 0.72% hits; Potency, µM (highest dose often 57 µM), for inactives: top-dose activity change, negative = inhibition, actives largely listed as inhibitors; HEK-293 ATXN2-luciferase reporter, luminescence, 24 h; AID 1745845; also: % is scaled to controls: 0 for no effect and ±100 for the full control effect; nearly all actives have a fitted effect of over 55% in size
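ATXN2-luciferase reporter cells (luciferase flanked by upstream and downstream ATXN2 gene portions) were treated 24 h at 37 °C with compounds at up to 57 uM. SteadyGlo luminescence gave expression; GF-AFC fluorescence gave viability.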
HepG2 viability – counter-screen for TGF-b inhibitors: cytotoxicity in HepG2 cells; Potency, µM (series often up to 46.1 µM), without a hit: at the highest dose activity change, negative = cytotoxicity, most hits filed as cytotoxic; HepG2 CAGA-GFP viability, ATP luminescence, 18 h; AID 588856; 410,000 compounds, 0.76% hits
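HepG2 CAGA-GFP cells (1000/well, DMEM with 1% FBS) received compound, then TGF-beta at 500 pg/mL final, and were incubated 18 hours at 37 degrees C. Viability was read by CellTiter-Glo luminescence. Media-only wells were set as complete cell-killing and DMSO as no toxicity.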
RORg inh – ROR gamma (mouse) transcription inhibition; 310,000 compounds, 5.4% hits; Potency, µM (titrated, usually from 53.6 µM), without a hit: at the top dose activity change, negative = inhibition, actives largely listed as inhibitors; Drosophila S2 Gal4-RORgamma UAS-luciferase reporter, 20 h; also: % is scaled to controls: 0 for no effect and ±100 for the full control effect; nearly all actives have a fitted effect of over 60% in size
Target sequence (P51450 whole entry, looked up, the tested form may be a part): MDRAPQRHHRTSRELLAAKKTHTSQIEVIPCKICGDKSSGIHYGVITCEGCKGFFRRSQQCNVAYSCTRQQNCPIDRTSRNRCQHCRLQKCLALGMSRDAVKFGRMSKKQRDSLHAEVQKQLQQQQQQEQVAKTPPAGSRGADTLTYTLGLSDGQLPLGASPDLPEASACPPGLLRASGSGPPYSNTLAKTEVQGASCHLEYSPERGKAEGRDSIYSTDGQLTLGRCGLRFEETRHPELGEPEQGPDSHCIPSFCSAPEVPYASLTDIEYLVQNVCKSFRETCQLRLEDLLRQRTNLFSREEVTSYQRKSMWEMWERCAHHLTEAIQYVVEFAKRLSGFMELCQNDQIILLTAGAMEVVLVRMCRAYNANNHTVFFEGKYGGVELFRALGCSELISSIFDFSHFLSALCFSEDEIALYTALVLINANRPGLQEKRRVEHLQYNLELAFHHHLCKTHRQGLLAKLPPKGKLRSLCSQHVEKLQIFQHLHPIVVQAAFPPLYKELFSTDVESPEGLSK
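ROR gamma transcriptional activity was tracked as Gal4-UAS luciferase output in stably transfected Drosophila Schneider cells, with compound added 1 hr before 700 uM copper sulfate induction and a 20 hr ambient-temperature incubation.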
The depositor's hits bear a star; i = inactive; ? = inconclusive; · = not tested or not shown. Calls follow the shape of the dose curve; as a rule, active = well fitted curve in the direction sought with a large enough effect; inconclusive = small, poorly fitted or top-dose-only effect, or another doubt; inactive = no such curve, though single readings can be large; an effect the other way counts as inactive or inconclusive. Potency is read from the fitted curve at half-maximal effect.

SMILES	Gal4-VP16 FLuc	ATXN viability	TGFb SMAD3 inh	ATXN2 expr inh	HepG2 viability	RORg inh
Cc1ccc(OCc2n[nH]c(=S)n2-c2ccc(Br)cc2)cc1	5.6µM*	?	-25%	·	-28%	2.2µM*
COCCCNC(=S)NCCc1ccc(F)cc1	?	i	-6%	·	-8%	10µM*
CC(C)(C)OC(=O)N1CCC(c2c(C(=O)NCCN3CCC(Cc4ccccc4)CC3)cnn2-c2cccc(Cl)c2)CC1	·	·	?	·	7.1µM*	·
c1ccc(CNCCC(Cc2ccccc2)c2ccco2)cc1 (stereo not drawn)	0%	i	20µM*	-4%	1%	-4%
COc1ccc(C2=CC(c3ccc(OC)c(OC)c3)NC(=S)N2)cc1 (stereo not drawn)	1%	i	-5%	-4%	-17%	?
S=C1NC[C@H](Cc2ccccc2)N1CCCCC1CCCCC1	5µM*	?	?	-12%	-46%	0.71µM*
CCOC(=O)C1C(=O)CC(=O)C(C(=O)OCC)C1c1ccc(O)cc1 (stereo not drawn)	·	i	4%	·	1%	·
COc1ccc(F)cc1S(=O)(=O)N1CCc2ccccc2C1	·	i	-3%	·	-1%	·
COC(=O)N/N=C/c1sc(N2CCCCC2)nc1-c1cccs1	0.79µM*	?	2%	25%	25%	10µM*
CCOc1ccc(/C=N/n2c(-c3ccccc3)n[nH]c2=S)cc1	?	i	-11%	-3%	-16%	1.6µM*
COc1ccc(NC(=O)C2CCCN(c3ncnc4onc(C)c34)C2)cc1OC (stereo not drawn)	·	i	-6%	-15%	-12%	·
COc1cccc(-c2sc3ccc(OC)cc3c2C#CC(C)(C)O)c1	·	i	16µM*	-14%	-42%	·
Cc1ccc(Cn2cnc3nc4c(cc3c2=O)CC(C)CC4)cc1 (stereo not drawn)	·	i	3%	86%	-35%	·
O=C(CSc1nc2c([nH]c3ccccc32)c(=O)n1-c1ccccc1F)Nc1ccccc1C(F)(F)F	·	·	?	·	-19%	·
CCOC(=O)c1sc2nc(C)nc(SCC(=O)N(C)C3CCS(=O)(=O)C3)c2c1C (stereo not drawn)	-4%	i	-3%	-2%	-3%	13µM*
ClC1(Cl)CC1Cn1c(C2CC2)nc2ccccc21 (stereo not drawn)	7%	i	-23%	-25%	-17%	14%
Cc1cc(C)c(NC(=O)CCCN2C(=O)COc3ccc(C)cc32)c(C)c1	·	·	·	·	-46%	·
Cc1oc(-c2ccccc2Cl)nc1CS(=O)CC(=O)N1CCN(c2cccc(C(F)(F)F)c2)CC1 (stereo not drawn)	·	·	11µM*	·	-105%	·
C[C@H](NC(=O)c1ccco1)C(=O)Nc1nc(-c2ccccn2)cs1	·	i	0%	-17%	-19%	·
COc1ccccc1/C=C/CN1CCC(Oc2cc(C(=O)NC3CC3)ccc2OC)CC1	-3%	?	27%	·	20%	8%
CC(=O)c1ccc(NS(=O)(=O)c2ccc(CC(C)C)cc2)cc1	10µM*	i	16µM*	-13%	-92%	?
O=C(NC(NC(=S)Nc1ccccc1C(=O)O)C(Cl)(Cl)Cl)c1ccco1 (stereo not drawn)	-6%	i	14%	0%	22%	-23%
COc1ccc(OCC(O)CNS(=O)(=O)c2ccc(NC(C)=O)cc2)cc1 (stereo not drawn)	-11%	i	-23%	2%	-24%	20%
Cc1cc2c(C)cc(=O)[nH]c2cc1NC(=O)CCl	?	11µM*	?	·	-66%	?
Cc1cc(S(=O)(=O)NCc2ccccc2)ccc1OCC(=O)Nc1cccc([N+](=O)[O-])c1	11µM*	i	-20%	-20%	1%	34%
SMILES	Gal4-VP16 FLuc	ATXN viability	TGFb SMAD3 inh	ATXN2 expr inh	HepG2 viability	RORg inh
COc1ccc(CCNC(=O)CN2C(=O)COc3ccc(C)cc32)cc1OC	·	i	-3%	-2%	8%	·
CC(C)c1ccccc1NC(=O)Nc1nnc([C@@H]2C[C@H](O)[C@@H](CO)O2)s1	·	i	7%	24%	-2%	·
COc1ccc(NC(=S)N(CCCN2CCOCC2)C(C)c2cc3ccccc3o2)cc1 (stereo not drawn)	-27%	i	-27%	·	-8%	10µM*
CC(C)CN(CCCNC(=O)c1cc(-c2cccs2)nc2ccccc12)CC(C)C	·	i	0%	6%	-4%	·
COc1ccc(-n2c(SCC(=O)N3CCc4ccccc43)nc3c([nH]c4ccccc43)c2=O)cc1	·	i	20%	16%	-15%	·
C/C(=N\NC(=O)C(N)=O)c1ccc(O)cc1O	-18%	i	11%	3%	-3%	13%
Oc1ccc(Br)cc1CNc1cnc2ccccc2c1	-8%	i	?	·	13µM*	?
Cc1c(NS(=O)(=O)c2ccccc2)cc(C(C)C)c(O)c1S(=O)(=O)c1ccc(Cl)cc1	·	i	?	?	-32%	·
Cc1cc(C)n(-c2cccc(C(=O)NCC3Cc4cc(Cl)cc(-c5cnccn5)c4O3)c2)n1 (stereo not drawn)	·	i	·	·	·	·
Cc1ccc(C(=O)N2CCN(c3ccc(NC(=S)NC(=O)c4cccs4)cc3)CC2)cc1	11µM*	i	-21%	?	-24%	7.1µM*
O=C(CSc1nc(=O)n(Cc2ccncc2)c2c1CCC2)Nc1cccc(F)c1	·	i	-23%	3%	4%	·
COC(=O)c1sccc1NC(=S)Nc1cccc(F)c1	?	i	3%	4%	3%	18µM*
